From PubChem BioAssay
Unmarked numbers belong to inactive results. No stated cut-off is given here; in the data, active means inhibition above about 31%; inactive means the rest.

Assay: yeast transport mutant growth inhibition pilot in 384-well plates, post-Golgi transport modulator project (AID 636)
Conditions: absorbance 615 nm, about 18 h, active compounds read high

Row | SMILES | inhibition [%]
1 | COC(=O)c1cc(-c2c(C)nn(-c3ccccc3)c2C)n[nH]1 | -2.63
2 | CCN(CC)CCNC(=O)C1CCN(S(=O)(=O)N2CCCCC2)CC1 | -3.82
3 | COc1ccc(-c2noc(CCC(=O)Nc3nc4ccccc4s3)n2)cc1 | 2.21
4 | Nc1nc(SCCOc2ccccc2)n[nH]1 | -5.19
5 | COc1cc(OC)cc(-c2nc(N)n[nH]2)c1 | -6.4
6 | O=c1ccn(Cc2ccccc2Cl)cc1 | -4.47
7 | O=C(NC12CC3CC(CC(C3)C1)C2)N1CCN(C(=O)C2CCCO2)CC1 (stereo unspecified) | -7.07
8 | O=C(C1CC2CCC1C2)N1CCN(Cc2ccc3c(c2)OCO3)CC1 (stereo unspecified) | -4.68
9 | O=C(O)c1cccn2c(=O)c3ccccc3nc12 | -2.8
10 | COc1cc2c(cc1NCc1ccccn1)oc1ccccc12 | -4.13
11 | CCCCCCn1c(CN2CCN(Cc3ccccc3)CC2)nc2c1c(=O)n(C)c(=O)n2C | -5.48
12 | Cc1cccc2cc(C(c3nnnn3C(C)(C)C)N3CCN(C(=O)c4ccco4)CC3)c(=O)[nH]c12 (stereo unspecified) | -6.32
13 | Cc1ccc(Cn2ccc(NC(=O)c3noc4c3CCCC4)n2)cc1 | -3.25
14 | CCOC(=O)CC(=O)c1cc(OC)c(OC)c(OC)c1 | -0.53
15 | CCOc1ccc(C2/C(=C(/O)c3ccccc3)C(=O)C(=O)N2CCCN(C)C)cc1OC (stereo unspecified) | -2.63
16 | Cn1c(=O)c(=O)n(C)c2cc(S(=O)(=O)N3CCN(c4cccc(C(F)(F)F)c4)CC3)ccc21 | 0.4
